High-throughput results as filed in PubChem BioAssay.
Tau fibril FP: qHTS for Inhibitors of Tau Fibril Formation, Fluorescence Polarization | K18 P301L tau heparin fibrillization, Alexa594 FP, 6 h | Potency, µM (highest dose often 57.7 µM), usual class: inhibitors | 280,000 compounds, 0.39% hits | AID 1468, 2008; also: nearly all actives have a fitted effect of over 55% in size
Target sequence (P10636 561-689 P618L limits assumed): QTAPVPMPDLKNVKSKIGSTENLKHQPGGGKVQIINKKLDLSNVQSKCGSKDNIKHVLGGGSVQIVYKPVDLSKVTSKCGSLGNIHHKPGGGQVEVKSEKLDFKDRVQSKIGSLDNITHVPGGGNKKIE
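Recombinant K18 P301L […], labeled with Alexa 594 at 0.24 uM over 15 uM unlabeled; heparin inducer 20 uM final; 37 C, 6 hr; FP endpoint.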
JMJD2E inh: qHTS Assay for Inhibitors of Human Jumonji Domain Containing 2E (JMJD2E) | AID 2147, 2009 | 230,000 compounds, 1.6% hits | JMJD2E catalytic domain, FDH-coupled NADH fluorescence (FDH is formaldehyde dehydrogenase) | Potency, µM (doses to about 57.1 µM), most hits filed as inhibitors | Lysine-specific demethylase 4E (Homo sapiens), B2RXH2; active = well fitted inhibition curve with a large enough effect, not every such curve was filed as active; inconclusive = small, poorly fitted or top-dose-only effect, or another doubt; inactive = no such curve, though single readings can be large or run the other way; also: nearly all actives have a fitted effect of over 50% in size
TR SRC2 fluor cs: Total Fluorescence Counterscreen for Inhibitors of the Interaction of Thyroid Hormone Receptor and Steroid Receptor Coregulator 2; TRb/SRC2 Texas Red total fluorescence interference; AID 1479, 2009; Potency, µM (highest dose often 106 µM); 280,000 compounds, 0.29% hits; active = well fitted curve in either direction with a large enough effect; inconclusive = small, poorly fitted or top-dose-only effect
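Human TRβ ligand-binding domain (0.6 uM) and Texas Red SRC2 peptide (20 nM) in Tris buffer with 1 uM T3 and 5% DMSO were incubated with pinned compound for 5 hr at ambient temperature. Total fluorescence was computed as S + 2P (555/632 nm).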
Tau ThT inhib: qHTS for Inhibitors of Tau Fibril Formation, Thioflavin T Binding. Microtubule-associated protein tau (Homo sapiens), P10636. recombinant tau K18 P301L, heparin-induced fibrillization, ThT fluorescence. Potency, µM (titrated, usually from 57.4 µM), actives largely listed as inhibitors. 270,000 compounds, 2.1% hits; also: nearly all actives have a fitted effect of over 55% in size
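ThT emission at 510 nm, taken 1 hr after adding 30 uM dye, quantifies aggregates formed when 20 uM heparin acts on human tau K18 P301L for 6 hr at 37 C.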
TRb SRC2 PPI: qHTS for Inhibitors of the Interaction of Thyroid Hormone Receptor and Steroid Receptor Coregulator 2. TRbeta-SRC2 peptide binding, fluorescence polarization; receptor liganded with 1 µM T3. Potency, µM (highest dose often 106 µM), most hits filed as inhibitors. Thyroid hormone receptor beta (Homo sapiens), P10828. 280,000 compounds, 0.065% hits; also: nearly all actives have a fitted effect of over 50% in size
Target sequence (P10828 whole entry, looked up): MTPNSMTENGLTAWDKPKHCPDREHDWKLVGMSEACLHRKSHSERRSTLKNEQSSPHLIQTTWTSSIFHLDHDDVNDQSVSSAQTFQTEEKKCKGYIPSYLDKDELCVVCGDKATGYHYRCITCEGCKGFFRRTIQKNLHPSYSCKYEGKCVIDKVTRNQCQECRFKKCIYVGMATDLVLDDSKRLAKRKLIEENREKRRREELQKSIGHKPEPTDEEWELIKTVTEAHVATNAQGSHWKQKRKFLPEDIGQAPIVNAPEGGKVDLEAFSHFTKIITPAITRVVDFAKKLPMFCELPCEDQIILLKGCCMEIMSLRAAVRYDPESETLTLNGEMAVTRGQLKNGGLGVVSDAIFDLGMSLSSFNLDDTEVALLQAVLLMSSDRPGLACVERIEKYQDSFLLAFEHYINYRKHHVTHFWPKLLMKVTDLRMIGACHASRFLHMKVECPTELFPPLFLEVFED
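TRb LBD 0.6 uM + Texas Red SRC2 peptide 20 nM, 1 uM T3, Tris buffer w/ 5% DMSO; compound pinned, 5 h RT; FP read ex 555/em 632; normalized to unbound and bound controls.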
Tau fluor cs: Counterscreen qHTS for Inhibitors of Tau Fibril Formation, Fluorescence Polarization; tau K18 P301L Alexa594 fluorescence, heparin fibrillization; Potency, µM (titrated, usually from 57.7 µM); 280,000 compounds, 0.93% hits; AID 1463, 2008; also: nearly all actives have a fitted effect of over 55% in size
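Human tau K18 P301L (15 uM unlabeled, 0.24 uM Alexa 594-labeled) in 100 mM sodium acetate pH 7 with 20 uM heparin, 6 hr at 37 C. ThT 30 uM added, 1 hr ambient; Alexa 594 FP and total fluorescence read at 555/632 nm.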
Large screens that a line does not name were inactive; [ ] = another dose, or the depositor's remark. Only some compounds are listed: those with a hit (about 3.5% of all), similar ones and a draw of the others. Unless noted, calls follow the shape of the dose curve; as a rule, active = well fitted curve in the direction sought with a large enough effect; inconclusive = small, poorly fitted or top-dose-only effect, or another doubt; inactive = no such curve, though single readings can be large; an effect the other way counts as inactive or inconclusive.

CCn1c2ccccc2c2nc3cc(S(=O)(=O)N4CCOCC4)ccc3nc21	Tau fibril FP 31.6µM, Tau ThT inhib 25.1µM
CCSc1ncc(Cl)c(C(=O)Nc2nc3ccc(S(C)(=O)=O)cc3s2)n1	TR SRC2 fluor cs 35µM[quencher] (no result: JMJD2E inh)
N#C/C(=N\Nc1c(Cl)cccc1Cl)C(=O)NN	Tau ThT inhib inconclusive, Tau fluor cs inconclusive
Cc1cccc(OCCCn2c(=O)oc3ccc(C)cc32)c1	none
CC1=CC(C)(C)NC(=S)N1c1cccc2cc(S(=O)(=O)O)ccc12	Tau fibril FP inconclusive, JMJD2E inh inconclusive, Tau ThT inhib 31.6µM
COCCn1c(N)c(N(Cc2ccccc2)C(=O)c2oc3ccccc3c2C)c(=O)[nH]c1=O	none
COc1ccc(S(=O)(=O)N2CN(Cc3ccco3)c3nc4ccccc4nc32)cc1	Tau fibril FP inconclusive, JMJD2E inh inconclusive, Tau ThT inhib 22.4µM
COc1ccc(C(=O)/C=C/c2ccc(O)cc2)c(O)c1CC=C(C)C	Tau fibril FP inconclusive, Tau ThT inhib 25.1µM, Tau fluor cs 15.8µM[quencher]
COc1ccc(NC(=O)c2oc3ccc(S(=O)(=O)N4CCCCC4)cc3c2C)cc1Cl	Tau fibril FP inconclusive (no result: JMJD2E inh)
COc1ccc(C(=O)NC(=S)NNC(=O)c2cnccn2)cc1	none
Cc1cc2ncn(-c3nnnn3-c3ccccc3)c2cc1C	none
CC(=O)Nc1ccc(NC(=O)c2ccc3c(c2)N(Cc2cccc(Cl)c2)C(=O)c2ccccc2S3(=O)=O)cc1	Tau fibril FP 16µM, Tau fluor cs inconclusive (no result: JMJD2E inh)
Cc1[nH]c2ccccc2c1/C=N/NC(=O)c1cccc(S(=O)(=O)Nc2cccc(C(F)(F)F)c2)c1	Tau fibril FP inconclusive, JMJD2E inh inconclusive, Tau ThT inhib inconclusive, Tau fluor cs 8.9µM[quencher]
Cc1cc(O)c(C=O)c(O)c1C(=O)O	Tau ThT inhib inconclusive
O=S(=O)(c1cnc(Cl)c(Br)c1)N1CCCCCC1	Tau ThT inhib inconclusive
C=CCn1c(SCC(=O)NCCOC)nc2scc(-c3ccco3)c2c1=O	Tau fibril FP 15.8µM, Tau ThT inhib 22.4µM
CC(C)(C)C1CCC(=NNc2ncc(C(F)(F)F)cc2Cl)CC1 (configuration not stated)	none
CC(=O)N1CCN(c2csc3ccc(Cl)cc3c2=O)CC1	Tau ThT inhib inconclusive (no result: JMJD2E inh)
Cc1cccc(/N=C/c2sc3ccccc3c2O)n1	Tau fibril FP inconclusive, JMJD2E inh inconclusive, Tau ThT inhib 5.62µM, Tau fluor cs 25.1µM[fluorescent]
CCN(CC)c1ccc2c(c1)CCCN2	Tau fibril FP inconclusive, JMJD2E inh inconclusive, Tau ThT inhib 25µM, TRb SRC2 PPI inconclusive, Tau fluor cs inconclusive
COc1ccc2[nH]cc(CCNc3ncnc4ccc(-c5ccccc5C#N)cc34)c2c1	Tau ThT inhib inconclusive, Tau fluor cs 14µM[quencher]
CC(NC(=O)NCCCC(=O)O)(C(F)(F)F)C(F)(F)F	none
O=[N+]([O-])/C(C=Nc1ccccc1O)=C\Nc1ccccc1O	JMJD2E inh 12.6µM, Tau ThT inhib inconclusive
CCCCC(=O)OCC(=O)[C@]1(O)Cc2c(O)c3c(c(O)c2[C@H](OC2CC(NC(=O)C(F)(F)F)C(O)C(C)O2)C1)C(=O)c1c(OC)cccc1C3=O (some centres not stated)	TR SRC2 fluor cs inconclusive (no result: Tau fibril FP, JMJD2E inh, Tau ThT inhib, Tau fluor cs)
CCN(CC)c1ccc2nc3c(=O)n(C)c(=O)n(C)c3nc2c1	Tau fibril FP inconclusive, TR SRC2 fluor cs 22µM[fluorescent], Tau ThT inhib 16µM, Tau fluor cs inconclusive (no result: JMJD2E inh)
NNc1nc2ccc(F)cc2s1	Tau fibril FP inconclusive, JMJD2E inh inconclusive, Tau ThT inhib 25µM, Tau fluor cs 18µM[quencher]
COc1ccc(N2CCN(c3nc(=S)n(-c4ccccc4)c(C)c3C(C)=O)CC2)cc1	Tau fibril FP inconclusive, Tau ThT inhib 28µM
Cc1cccc2cc(/C=C/C(=O)c3ccco3)c(Cl)nc12	Tau fibril FP inconclusive, JMJD2E inh inconclusive (no result: Tau ThT inhib)
CCN1CCN(C(=O)c2ccc3c(c2)N(Cc2ccccc2)C(=O)c2ccccc2S3(=O)=O)CC1	TR SRC2 fluor cs 0.013µM[quencher] (no result: JMJD2E inh)
COc1ccc(-c2nc3c(c4c2C[C@H](c2ccccc2)OC4)CN(C(=O)Cc2cccs2)CC3)c(C)c1	none
CC(=C/C(=O)O)/C=C/c1ccco1	Tau fibril FP inconclusive, Tau ThT inhib 14µM
Cc1coc2cc3oc(=O)c4c(c3cc12)CCC4	JMJD2E inh inconclusive
COCc1[nH]nc2c1C1(CCC3(CC1)OCCO3)C(C#N)=C(N)O2	none
Cc1ccc(/C=C/C(=O)Nc2ccncc2)o1	JMJD2E inh inconclusive, Tau ThT inhib inconclusive
CCc1c(C)nc2c(OC)cccc2c1SCCC(=O)O	TR SRC2 fluor cs 0.794µM[quencher]
CC(C)(C)c1nnc(N/N=C/c2ccccc2)n(N)c1=O	none
CC(=O)c1ccccc1OC(=O)c1ccc([N+](=O)[O-])o1	Tau fibril FP inconclusive, Tau ThT inhib 7.9µM
O=C(CCC(=O)OCc1ccc([N+](=O)[O-])cc1)Nc1ccc(F)cc1	none
CN(C)c1ccc(C2NCCS2)cc1 (configuration not stated)	Tau fibril FP inconclusive, Tau ThT inhib 28.2µM
COc1ccc(C(=O)Nc2ccc3nc(N4CCC(C)CC4)cc(C)c3c2)cc1	Tau ThT inhib inconclusive, Tau fluor cs 5.01µM[quencher] (no result: JMJD2E inh)
N#C/C(=N\Nc1cc(Cl)cc(Cl)c1)c1nnc2n1CCCCC2	none
O=C(N/N=C/c1ccco1)c1cc(-c2ccc(Cl)cc2)n[nH]1	none (no result: Tau ThT inhib)
COC(=O)Cc1[nH]n(-c2nc3ccccc3s2)c(=O)c1C(C)=Nc1ccc(Cl)cc1	JMJD2E inh 35.5µM, Tau ThT inhib inconclusive
CCN(CC)S(=O)(=O)c1cccc(NC(=O)CNC2CCCCCC2)c1	JMJD2E inh inconclusive, Tau ThT inhib inconclusive, Tau fluor cs inconclusive
CCOC(=O)C(=CNCC(=O)O)C(=O)OCC	none
O=c1c(N2CCc3ccccc3C2)csc2ccc(Br)cc12	Tau ThT inhib inconclusive (no result: JMJD2E inh)
Cc1[nH]c2ccccc2c1/C=N/NC(=O)C1CC1(c1ccccc1)c1ccccc1 (configuration not stated)	Tau ThT inhib inconclusive, Tau fluor cs 5µM[quencher]
N#CCc1ccc(NC(=O)/C=C/c2ccc([N+](=O)[O-])o2)cc1	Tau fibril FP inconclusive, Tau ThT inhib 11µM
Cc1[nH]c2ccccc2c1/C=N/NS(=O)(=O)c1ccccc1	Tau ThT inhib inconclusive, Tau fluor cs inconclusive
O=C(NCc1cccs1)c1ccccc1	none
